Values joined by “and” are separate entries in the source; they are usually repeats but may differ in a detail not shown here. Equal values may be shown once.
Assay: 384-well plate pilot, post-Golgi transport modulator project, inhibition of yeast transport mutant growth (AID 636)
Settings: absorbance 615 nm, about 18 h, hits give high values

inhibition, inactive:
Cn1c(=O)[nH]c(=O)c2c1nc(N1CCNCC1)n2CCOc1ccccc1 4.32%, CCOC(=O)c1cc2n(n1)C(C(F)(F)C(F)(F)F)CC(C)N2 (stereo not given) -3.73%, Cc1ccccc1-n1c(=O)c2ccccc2n2nnnc12 0%, Cc1cccc(N2C(=O)CC(N3CCN(C(=O)c4ccccc4)CC3)C2=O)c1 (stereo not given) -5.32%, CC(C)Cn1c(=O)c(C2=NS(=O)(=O)c3ccccc3N2)c(O)c2ccccc21 -2.21%, c1ccc(CNc2ncnc3ccccc23)cc1 -5%, O=S1(=O)N=C(Nc2nc3c(s2)CCCC3)c2ccccc21 0.93%, CCCn1c2ccccc2c2nnc(SCC(=O)Nc3ncccn3)nc21 -0.53%, COc1cc(OC)cc(C(=O)N2c3ccc(F)cc3CCC2C)c1 (stereo not given) -0.14%, CCOC(=O)C(CCc1nnc(N)s1)C(=O)OCC -4.53%, CCOC(=O)N1CCN(c2c(NCCCOC(C)C)c(=O)c2=O)CC1 -3.47%, CN(C)S(=O)(=O)Nc1ccc(Br)cc1F -5.2%, CC(=O)Nc1c(C(=O)C2CC2)oc2ccccc12 -5.33%, O=C(COC(=O)c1cc(-c2ccco2)nc2ccccc12)NCc1ccc2c(c1)OCO2 -5.75%, CCC(=O)c1ccc(OCCN2CCOCC2)cc1 -5%, Cc1cc(=O)oc2cc(OCC(=O)OCc3nnc(-c4ccccc4)o3)ccc12 -6.18%, Nn1c(SCC(=O)NC2CCCCC2)nnc1C1CC1 -0.52%, CCN(C(=O)Cc1c(C(=O)O)[nH]c2ccccc12)c1cc(OC)ccc1OC -6.62%, O=C(NCc1ccco1)c1cnc2n(c1=O)CCS2 0.78%, O=C1CN(C(=O)COC(=O)c2ccccc2NC(=O)c2ccco2)c2ccccc2N1 -5.95%, CC(=O)Nc1ccc(S(=O)(=O)n2nc(C)cc2C)cc1 -6.45%, CCOC(=O)CSc1nnc(Cn2nnc(-c3ccccc3)n2)n1CC -7.2%, O=C(Nc1ccccc1C(=O)N1CCCCCC1)c1cccc(S(=O)(=O)N2CCOCC2)c1 -1.84%, Cc1ccc(-c2cc(C(=O)NCc3ccc4c(c3)OCO4)no2)cc1 -7.43%, CCOC(=O)c1cc(C)sc1N1C(=O)C2C3C=CC(C3)C2C1=O (stereo not given) -7.67%, Cc1ccc(-c2nc(CS(=O)CC(=O)NCCN(CC(C)C)CC(C)C)c(C)o2)cc1 (stereo not given) -5.2%, CCN(CC)S(=O)(=O)N1CCC(C(=O)NC2CCCc3ccccc32)CC1 (stereo not given) 5.45%, COc1ccc(OC)c(Nc2cc(-c3ccccc3)nc(N)n2)c1 -5.92%, O=c1ccc(S(=O)(=O)N2CCC(Cc3ccccc3)CC2)c[nH]1 0.13%, CN(C)S(=O)(=O)c1ccc(Oc2ccc(S(=O)(=O)N(C)C)cc2)cc1 -2.4%, COc1ccc2c(c1OC)C(=O)OC2C1c2c(cc3c(c2OC)OCO3)CCN1C (stereo not given) 1.95% and -2.86%, c1ccc(-c2cn3c4c(sc3n2)CCCC4)cc1 -2.37%, Oc1ccc2[nH]cnc2c1CN1CCCCC1 -5.39%, CCCCOc1cc(=O)[nH]c(=O)[nH]1 -2.11%, COc1cc(-c2nn3c(-c4cccnc4)nnc3s2)cc(OC)c1OC -4.87%, CCS(=O)(=O)Nc1ccc(C(=O)CC2(O)C(=O)Nc3ccccc32)cc1 (stereo not given) -5.87%, Cn1c(=O)c2[nH]c(NCC3CCCO3)nc2n(-c2ccccc2)c1=O (stereo not given) -4.87%, Cc1cccc(OCCCC(=O)O)c1 -4.73%, Cc1cccc2cc(CN(CC3CCCO3)C(=O)c3cnccn3)c(=O)[nH]c12 (stereo not given) -1.43%, COCCCNC(=O)C(Cc1ccccc1)NS(=O)(=O)c1ccc2c(c1)c(=O)n(C)c(=O)n2C (stereo not given) -2.63%

Assay: growth suppression of yeast trafficking mutant, preliminary HTS, modulators of trafficking downstream of Golgi apparatus project, 1536-format plate, OD 615 nm (AID 637; in the data active = inhibition above about 30%)
Settings: yeast transport mutant growth, absorbance 615 nm, 18 h; hits give high values

inhibition, inactive:
Cn1c(=O)[nH]c(=O)c2c1nc(N1CCNCC1)n2CCOc1ccccc1 10.8%, CCOC(=O)c1cc2n(n1)C(C(F)(F)C(F)(F)F)CC(C)N2 (stereo not given) -0.32%, Cc1ccccc1-n1c(=O)c2ccccc2n2nnnc12 -15.6%, Cc1cccc(N2C(=O)CC(N3CCN(C(=O)c4ccccc4)CC3)C2=O)c1 (stereo not given) 2.13%, CC(C)Cn1c(=O)c(C2=NS(=O)(=O)c3ccccc3N2)c(O)c2ccccc21 1.8%, c1ccc(CNc2ncnc3ccccc23)cc1 3.93%, O=S1(=O)N=C(Nc2nc3c(s2)CCCC3)c2ccccc21 -7.62%, CCCn1c2ccccc2c2nnc(SCC(=O)Nc3ncccn3)nc21 -2.36%, COc1cc(OC)cc(C(=O)N2c3ccc(F)cc3CCC2C)c1 (stereo not given) -3.02%, CCOC(=O)C(CCc1nnc(N)s1)C(=O)OCC -0.48%, CCOC(=O)N1CCN(c2c(NCCCOC(C)C)c(=O)c2=O)CC1 -0.98%, CN(C)S(=O)(=O)Nc1ccc(Br)cc1F -8.1%, CC(=O)Nc1c(C(=O)C2CC2)oc2ccccc12 -5.4%, O=C(COC(=O)c1cc(-c2ccco2)nc2ccccc12)NCc1ccc2c(c1)OCO2 -10.3%, CCC(=O)c1ccc(OCCN2CCOCC2)cc1 -3.87%, Cc1cc(=O)oc2cc(OCC(=O)OCc3nnc(-c4ccccc4)o3)ccc12 -0.16%, Nn1c(SCC(=O)NC2CCCCC2)nnc1C1CC1 10.8%, CCN(C(=O)Cc1c(C(=O)O)[nH]c2ccccc12)c1cc(OC)ccc1OC 4.5%, O=C(NCc1ccco1)c1cnc2n(c1=O)CCS2 -1.48%, O=C1CN(C(=O)COC(=O)c2ccccc2NC(=O)c2ccco2)c2ccccc2N1 -0.49%, CC(=O)Nc1ccc(S(=O)(=O)n2nc(C)cc2C)cc1 10.3%, CCOC(=O)CSc1nnc(Cn2nnc(-c3ccccc3)n2)n1CC -3.17%, O=C(Nc1ccccc1C(=O)N1CCCCCC1)c1cccc(S(=O)(=O)N2CCOCC2)c1 -1.45%, Cc1ccc(-c2cc(C(=O)NCc3ccc4c(c3)OCO4)no2)cc1 -0.33%, CCOC(=O)c1cc(C)sc1N1C(=O)C2C3C=CC(C3)C2C1=O (stereo not given) -0.95%, Cc1ccc(-c2nc(CS(=O)CC(=O)NCCN(CC(C)C)CC(C)C)c(C)o2)cc1 (stereo not given) 0.97%, CCN(CC)S(=O)(=O)N1CCC(C(=O)NC2CCCc3ccccc32)CC1 (stereo not given) -4.26%, COc1ccc(OC)c(Nc2cc(-c3ccccc3)nc(N)n2)c1 -5.09%, O=c1ccc(S(=O)(=O)N2CCC(Cc3ccccc3)CC2)c[nH]1 -4.33%, CN(C)S(=O)(=O)c1ccc(Oc2ccc(S(=O)(=O)N(C)C)cc2)cc1 -7.14%, COc1ccc2c(c1OC)C(=O)OC2C1c2c(cc3c(c2OC)OCO3)CCN1C (stereo not given) 4.92% and 5.33%, c1ccc(-c2cn3c4c(sc3n2)CCCC4)cc1 1.27%, Oc1ccc2[nH]cnc2c1CN1CCCCC1 3.28%, CCCCOc1cc(=O)[nH]c(=O)[nH]1 -7.33%, COc1cc(-c2nn3c(-c4cccnc4)nnc3s2)cc(OC)c1OC -4.35%, CCS(=O)(=O)Nc1ccc(C(=O)CC2(O)C(=O)Nc3ccccc32)cc1 (stereo not given) 2.13%, Cn1c(=O)c2[nH]c(NCC3CCCO3)nc2n(-c2ccccc2)c1=O (stereo not given) 3.67%, Cc1cccc(OCCCC(=O)O)c1 -6.83%, Cc1cccc2cc(CN(CC3CCCO3)C(=O)c3cnccn3)c(=O)[nH]c12 (stereo not given) -0.67%, COCCCNC(=O)C(Cc1ccccc1)NS(=O)(=O)c1ccc2c(c1)c(=O)n(C)c(=O)n2C (stereo not given) -3.97%

— PubChem BioAssay
